15-hLO-2 inh: blocks human 15-lipoxygenase 2 activity | AID 881 | Potency, µM (series often up to 57.1 µM), most hits filed as inhibitors | purified 15hLO-2, xylenol orange hydroperoxide absorbance | actives 0.56% (n = 110,000); also: nearly all actives have a fitted effect of over 60% in size
Target sequence (O15296 whole entry, looked up): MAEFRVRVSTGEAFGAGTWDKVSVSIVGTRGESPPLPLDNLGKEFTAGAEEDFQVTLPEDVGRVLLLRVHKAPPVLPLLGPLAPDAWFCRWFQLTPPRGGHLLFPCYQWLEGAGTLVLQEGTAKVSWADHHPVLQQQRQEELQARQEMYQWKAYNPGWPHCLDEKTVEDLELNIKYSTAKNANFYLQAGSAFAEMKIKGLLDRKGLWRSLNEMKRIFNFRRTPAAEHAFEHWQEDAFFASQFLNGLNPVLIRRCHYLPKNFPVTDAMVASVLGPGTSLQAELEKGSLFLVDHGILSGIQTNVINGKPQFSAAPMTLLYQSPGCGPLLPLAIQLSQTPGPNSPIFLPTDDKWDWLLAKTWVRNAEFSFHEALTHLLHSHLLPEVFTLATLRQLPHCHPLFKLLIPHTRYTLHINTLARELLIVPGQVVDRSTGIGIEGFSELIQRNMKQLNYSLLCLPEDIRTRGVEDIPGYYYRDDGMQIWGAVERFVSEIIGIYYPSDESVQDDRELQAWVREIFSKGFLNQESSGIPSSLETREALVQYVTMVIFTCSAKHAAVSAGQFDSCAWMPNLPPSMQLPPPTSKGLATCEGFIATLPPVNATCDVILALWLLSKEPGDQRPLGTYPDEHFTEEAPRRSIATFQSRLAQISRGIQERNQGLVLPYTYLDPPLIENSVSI
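Enzyme 50 nM, AA 45 uM, 25 mM Hepes pH 7.5 + 0.01% Triton X-100; cpd preinc 15 min RT, rxn 90 min RT; stop/detect with 200 uM XO + 300 uM Fe(II) in 50 mM H2SO4, 30 min; A573/A405.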
IMPase cell inh: membrane-permeable compound that blocks inositol monophosphatase. P97697. inhibition (IP1 accumulation), % at 46.1 µM. CHO-M1 cells, IP1 accumulation, HTRF TR-FRET ratio. 120,000 tested, under 10 active; active = well fitted curve in the direction sought with a large enough effect in the signal ratio, not every such curve was filed as active; inconclusive = small, poorly fitted or top-dose-only effect, or a change in a side signal; inactive = no such curve, though single readings can be large or run the other way; the % refers to the signal ratio;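 also: cells stimulated with carbachol in lithium chloride buffer; higher means more IMPase inhibition seen as more IP1 and lower FRET ratio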
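In this qHTS, compounds (final up to 46 uM) act on CHO-M1 cells that are then activated through the M1 receptor with carbachol, in pH 7.4 buffer containing 50 mM LiCl, for 30 min. IP1 accumulation is quantified by the IP-One immunoassay.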
PNC inhibitor: inhibitors of perinucleolar compartment assembly; PC3M PTB-GFP, PNC prevalence imaging, 16 h; stronger effect = lower value; activity change (PNC), negative = inhibition, % at 10 µM; actives 3.1% (n = 140,000);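 active = readout at or below -70, meaning at least 70% loss of cells showing the perinucleolar compartment, a nuclear body marking cancer cells; inconclusive = readout between -30 and a set limit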
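PC3M cells stably expressing PTB-GFP, 750–1000 cells/well, treated 16 h at 37 °C with compound (23 nl of library stock), in duplicate. After paraformaldehyde fixation and Hoechst stain, imaged at 20x; PNC prevalence scored by image analysis.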
12-hLO inh: blocks human 12-lipoxygenase activity; purified 12-hLO, xylenol orange hydroperoxide absorbance; Potency, µM (doses to about 57.1 µM), most hits filed as inhibitors; actives 0.12% (n = 150,000); also: nearly all actives have a fitted effect of over 55% in size
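Purified human 12hLO (150 nM), preincubated 15 min with compound, then 40 uM arachidonic acid for 30 min, room temperature, Hepes pH 7.0 with 0.01% Triton X-100. Hydroperoxide detected by ferrous iron/xylenol orange; 573/405 nm absorbance ratio gives reaction progress.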
Large screens that a line does not name were inactive. An excerpt weighted towards active compounds, which were near 3% of everything screened. Unless noted, calls follow the shape of the dose curve; as a rule, active = well fitted curve in the direction sought with a large enough effect; inconclusive = small, poorly fitted or top-dose-only effect, or another doubt; inactive = no such curve, though single readings can be large; an effect the other way counts as inactive or inconclusive.

Cc1ccc(C(=O)CSc2nc(C)cc(C)c2C(N)=O)cc1	PNC inhibitor -87.8
COC(=O)c1c(NC(=O)c2c(OC)cccc2OC)sc2c1CCCC2	none (no result: 15-hLO-2 inh, PNC inhibitor, 12-hLO inh)
Cc1sc2ncnc(OCC(=O)Nc3ccc4c(c3)OCCO4)c2c1C	none
COC(=O)COc1cccc(NS(=O)(=O)c2ccc(NC(C)=O)cc2)c1	PNC inhibitor -88
COCCNc1ncncc1-c1c(C)noc1C	none (no result: IMPase cell inh, PNC inhibitor, 12-hLO inh)
Cc1cccc(N2CCN(C(=O)c3ccc(Cl)c(S(=O)(=O)N4CCc5ccccc5C4)c3)CC2)c1C	none (no result: 15-hLO-2 inh, IMPase cell inh)
Clc1ccc(SCCn2ccnc2)cc1	none
CCC1=C2CC[C@H]3C(=O)N(CC)C(=O)[C@H]3[C@H]2[C@@]2(C)C(=NCCc3c[nH]c4ccccc34)OC(=O)N2C1=O	none (no result: IMPase cell inh, PNC inhibitor)
Cc1c(C(=O)O)sc2ncn(C)c(=O)c12	none
CCN(CC)C(=O)NC1CC2CCCC(C1)N2Cc1ccccc1 (configuration not stated)	PNC inhibitor -92
O=C(NC(=S)NCc1cccnc1)c1ccccc1	none (no result: 15-hLO-2 inh, IMPase cell inh)
CCN(c1ccccc1)S(=O)(=O)c1ccc(NC(=S)NC(=O)c2cccs2)cc1	15-hLO-2 inh inconclusive, 12-hLO inh 25.1µM
O=C(Nc1ccc(Cl)cc1)Nc1nnc(SCc2ccc(Cl)cc2)s1	PNC inhibitor -111 (no result: 15-hLO-2 inh)
O=C(N1CCN(c2ccccn2)CC1)N1c2ccccc2Sc2ccccc21	PNC inhibitor -84.0
C/C(CCC(=O)O)=N/Nc1ccc([N+](=O)[O-])cc1[N+](=O)[O-]	PNC inhibitor -86.9 (no result: 15-hLO-2 inh, IMPase cell inh)
CCCSc1nnc2c(n1)OC(c1cccs1)Nc1ccc(Br)cc1-2 (configuration not stated)	none (no result: 15-hLO-2 inh, PNC inhibitor, 12-hLO inh)
CCC(C)c1ccccc1NC(=O)C1CCCO1 (configuration not stated)	PNC inhibitor inconclusive
Cc1nc2ccccc2c2nc(N)nn12	PNC inhibitor -100.0 (no result: 15-hLO-2 inh)
CC1(C(=O)CSc2nc3ccccc3[nH]2)CCC(=O)O1 (configuration not stated)	PNC inhibitor -100.0 (no result: 15-hLO-2 inh)
Cc1cc(C)cc(Oc2ccccc2/C=C\C(=O)O)c1	PNC inhibitor -86
Cc1ccc(S(=O)(=O)N2CCc3nc(-c4ccccc4)c4c(c3C2)CO[C@@H](C)C4)cc1	none (no result: 15-hLO-2 inh, IMPase cell inh, PNC inhibitor)
COc1cc(NC(=O)COC(=O)Cc2ccc(-c3ccccc3)cc2)cc(OC)c1	PNC inhibitor -102 (no result: 15-hLO-2 inh, IMPase cell inh)
COc1ccccc1C1C2CCCCC2(O)CCN1CC(=O)Nc1ccccc1 (configuration not stated)	PNC inhibitor -103.7
OCCN(CO)CO	none (no result: IMPase cell inh, PNC inhibitor)
CC(=O)Nc1ccc(S(=O)(=O)NCCSCc2ccco2)cc1	none
CC(C)(C)c1nnc(SCC(=O)c2ccccc2)n(N)c1=O	PNC inhibitor -113.8 (no result: 15-hLO-2 inh, IMPase cell inh)
O=C1OCCC1Sc1nnc(-c2ccco2)o1 (configuration not stated)	PNC inhibitor -100.0 (no result: 15-hLO-2 inh)
O=C(N1CCN(c2ccccn2)CC1)C(Cl)(Cl)Cl	PNC inhibitor inconclusive (no result: 15-hLO-2 inh, IMPase cell inh)
COCCn1c(SCC(=O)Nc2sc(C)c(C)c2C#N)nnc1-c1ccc(OC)cc1	none
Cc1ccc(NC(=O)COc2ccc(S(=O)(=O)N3CCOCC3)cc2)cc1	none
CCCCNS(=O)(=O)c1ccc2nc(SCC(=O)Nc3cccc(F)c3)[nH]c2c1	PNC inhibitor -98.3 (no result: 15-hLO-2 inh, IMPase cell inh)
Cc1cc(Nc2ccccc2C(=O)O)nc2nc3ccccc3c(=O)n12	PNC inhibitor -89.8
COc1ccc(Cn2c(C3CC3)nc3ccc(NC(=O)c4ccco4)cc3c2=O)cc1	none
COc1cc(/C=N/Nc2snc(SC)c2C#N)cc(OC)c1OC	15-hLO-2 inh inconclusive, PNC inhibitor -105.3
Cc1cc(C)nc(SCC(=O)N/N=C/c2cccn2-c2cccc(C(F)(F)F)c2)n1	PNC inhibitor -108
Cc1ccc2cc(/C=N/Nc3nc4ccccc4[nH]3)c(Cl)nc2c1	PNC inhibitor -88 (no result: 15-hLO-2 inh)
Cc1cccc(CCNC(=O)C2CCCN(S(=O)(=O)c3cccc4nsnc34)C2)c1 (configuration not stated)	PNC inhibitor -95.2
N#C/C(=C\c1ccc(O)c(O)c1)C(=O)NCCCCc1ccccc1	15-hLO-2 inh 16µM, 12-hLO inh inconclusive (no result: PNC inhibitor)
Cc1ccc(C)c(S(=O)(=O)NCc2ccc(C(=O)N3CCC(Cc4ccccc4)CC3)cc2)c1	none
CC1CCCCN1CCNS(=O)(=O)c1ccc2c(c1)oc(=O)n2C (configuration not stated)	none
NCCc1nnc(SCC(N)=O)o1	none

Compound activity: PubChem, National Center for Advancing Translational Sciences (NCATS)
